USP1-UAF1 inh = Inhibitors of USP1/UAF1: Primary Screen | recombinant USP1/UAF1, Ub-Rhodamine cleavage fluorescence | Potency, µM (series often up to 57.1 µM), hits mostly inhibitors | 0.23% of 390,000 active | AID 743255, 2014; further: nearly all actives have a fitted effect of over 60% in size
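1 nM enzyme complex + cpd, 15 min RT; start with Ub-Rho 150nM final; kinetic fluorescence ex 480/em 540, 6 reads q60 s. Buffer 50mM HEPES pH 7.8, 0.5mM EDTA, 0.1 mg/ml BSA, 1mM TCEP, 0.01% Tween-20.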
Coupling enz = qHTS Assay for Inhibitors of Fructose-1,6-bisphosphate Aldolase from Giardia Lamblia: Coupling assay counterscreen. coupling enzyme system counterscreen, AmpLite Red fluorescence. activity change, negative = inhibition, % at 58.2 µM, hits read low. 0.67% of 290,000 active; in the data active means activity change below about -30%
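Activity here indicates interference with the coupling reaction, not aldolase inhibition. Compounds at 57.5 uM final met coupling enzymes for 10 min at RT; substrate and AmpLite Red detection followed, with a 525/598 nm fluorescence read after 20 min.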
EPAC2 agonist = qHTS for Agonist of cAMP-regulated guanine nucleotide exchange factor 4 (EPAC2): primary screen | Rap guanine nucleotide exchange factor 4 (Homo sapiens), Q8WZA2 | EPAC2 activation, biochemical qHTS; response scale: 100% = 6.5 mM cAMP response | Potency, µM (series often up to 154 µM), usual class: activators | 0.079% of 360,000 active; further: nearly all actives have a fitted effect of over 50% in size
Target sequence (Q8WZA2 whole entry, looked up): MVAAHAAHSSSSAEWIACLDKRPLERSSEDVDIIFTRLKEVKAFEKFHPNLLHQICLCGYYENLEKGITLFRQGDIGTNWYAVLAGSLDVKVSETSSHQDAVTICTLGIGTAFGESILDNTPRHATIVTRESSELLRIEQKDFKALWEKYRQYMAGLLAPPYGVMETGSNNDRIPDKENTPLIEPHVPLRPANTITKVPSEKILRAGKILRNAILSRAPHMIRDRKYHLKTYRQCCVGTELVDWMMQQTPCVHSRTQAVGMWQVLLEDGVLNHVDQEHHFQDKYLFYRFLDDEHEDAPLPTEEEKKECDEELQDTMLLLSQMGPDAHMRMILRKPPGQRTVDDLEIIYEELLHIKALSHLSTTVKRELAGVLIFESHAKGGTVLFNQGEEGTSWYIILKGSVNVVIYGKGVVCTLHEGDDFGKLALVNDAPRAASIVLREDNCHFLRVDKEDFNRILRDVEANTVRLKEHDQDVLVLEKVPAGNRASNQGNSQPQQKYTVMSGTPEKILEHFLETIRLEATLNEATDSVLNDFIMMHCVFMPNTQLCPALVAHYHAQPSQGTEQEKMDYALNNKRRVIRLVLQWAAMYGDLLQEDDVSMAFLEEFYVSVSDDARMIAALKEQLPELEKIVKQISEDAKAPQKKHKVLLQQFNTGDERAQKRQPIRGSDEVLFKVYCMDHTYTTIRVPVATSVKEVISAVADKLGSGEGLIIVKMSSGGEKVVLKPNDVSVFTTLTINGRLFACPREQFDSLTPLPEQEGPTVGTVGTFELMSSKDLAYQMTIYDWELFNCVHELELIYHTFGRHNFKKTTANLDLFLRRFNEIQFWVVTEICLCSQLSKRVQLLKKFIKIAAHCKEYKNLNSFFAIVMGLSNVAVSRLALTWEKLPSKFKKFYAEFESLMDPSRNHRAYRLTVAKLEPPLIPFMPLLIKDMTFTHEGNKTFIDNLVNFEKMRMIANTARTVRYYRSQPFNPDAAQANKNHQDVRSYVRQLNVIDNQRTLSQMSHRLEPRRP
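qHTS, titration series. 100 nM EPAC2 / 250 nM Rap1B-BODIPY-GDP / 50 uM GDP; RT; ex 480/em 540 nm, 5-min reads to 30 min. Norm. to 6.5 mM cAMP = activation.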
EPAC1 agonist = qHTS for Agonist of cAMP-regulated guanine nucleotide exchange factor 3 (EPAC1): primary screen; Rap guanine nucleotide exchange factor 3 (Homo sapiens), O95398; EPAC1 agonist qHTS, biochemical assay; response scale: 100% = response to 6.5 mM cAMP; Potency, µM (highest dose often 154 µM), actives largely listed as activators; 0.073% of 360,000 active; AID 720707, 2013; further: nearly all actives have a fitted effect of over 60% in size
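EPAC1 100 nM, Rap1B–BODIPY-GDP 250 nM, unlabeled GDP 50 uM; compound titration; 5 min RT; kinetic read ex480/em540 at 5-min intervals ×30 min; data normalized to 6.5 mM cAMP agonist control.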
EPAC1 antag = qHTS for Antagonist of cAMP-regulated guanine nucleotide exchange factor 3 (EPAC1): primary screen; Potency, µM (series often up to 115 µM), hits mostly inhibitors; EPAC1 GEF assay, Rap1b-BODIPY-GDP exchange fluorescence; Rap guanine nucleotide exchange factor 3 (Homo sapiens), O95398; 0.14% of 360,000 active; AID 720709, 2013; further: nearly all actives have a fitted effect of over 50% in size
EPAC2 antag = qHTS for Antagonist of cAMP-regulated guanine nucleotide exchange factor 2 (EPAC2): primary screen. Rap guanine nucleotide exchange factor 4 (Homo sapiens), Q8WZA2. EPAC2 GEF exchange of Rap1B-BODIPY-GDP, fluorescence. Potency, µM (top dose mostly 114 µM), most hits filed as inhibitors. 0.18% of 360,000 active. AID 720708, 2013; further: nearly all actives have a fitted effect of over 45% in size
Of the large screens only hits and unclear results are named; the others gave an inactive call; ! = not active in a repeat. A selection: hits, their analogues and other compounds. The true share with any hit is near 0.87%. Unless noted, the call rests on the fitted dose curve; in most records, active means well fitted curve in the direction sought with a large enough effect; inconclusive means small, poorly fitted or top-dose-only effect, or another doubt; inactive means no such curve, though single readings can be large; an effect the other way counts as inactive or inconclusive.

CCOc1cc(/C=C(\C#N)C(=O)Nc2cccc(C(=O)O)c2)ccc1OCc1ccccc1Cl	USP1-UAF1 inh inconclusive
CCNc1cccc2c1C(=O)N(C)C2=O	USP1-UAF1 inh 16µM, EPAC2 agonist inconclusive, EPAC1 agonist inconclusive
O=C1Nc2c(Cl)cc(Cl)cc2C1=O	USP1-UAF1 inh 28µM, EPAC1 antag inconclusive, EPAC2 antag inconclusive (no result: Coupling enz)
CCc1ccc2c(c1)NC(=O)C2(C)Cc1ccc(Cl)s1 (stereo not given)	EPAC2 antag inconclusive (no result: USP1-UAF1 inh, Coupling enz)
Cc1ccc(Nc2c(-c3ccccn3)nc3cccc(C)n23)cc1	EPAC2 antag 32µM
O=C(N/N=C/CCc1ccccc1)c1ccccc1	none
O=C(O)c1ccccc1C(=O)c1ccc2c(c1)N(Cc1cccc(F)c1)C(=O)CO2	Coupling enz -42
Cc1ccccc1OCC(=O)N/N=C/c1ccc(N2CCOCC2)o1	none (no result: Coupling enz)
Cc1ccc2[nH]c(C)c(CC(=O)O)c2c1	Coupling enz -40
CC(NC(=O)/C(C#N)=C/c1ccc([N+](=O)[O-])o1)c1ccccc1 (stereo not given)	Coupling enz -36, EPAC1 antag inconclusive
CCCCNC(=O)CSc1nc2ccc(N3CCOCC3)cc2c(=O)n1CCc1ccccc1	Coupling enz -36.7
CC(=NNC(=O)c1ccncc1)c1ccccc1O	EPAC1 antag inconclusive (no result: Coupling enz)
CC(C)n1cc(/C=C/c2cc[n+](C)cc2)c2ccccc21	USP1-UAF1 inh 32µM, Coupling enz -33, EPAC2 agonist inconclusive, EPAC1 agonist 100µM
Cc1cccc(CN2CCC(C(N)=O)CC2)c1	none
CC1(C)CC(=O)c2c(oc3cc(O)c(O)cc23)C1	Coupling enz -62!
COc1ccc(C2CC(O)(c3ccccc3)Oc3cc(OC)c(OC)c(OC)c32)cc1 (stereo not given)	Coupling enz -38.7!, EPAC2 antag inconclusive
COc1ccc(OC)c(C2NC(=O)NC(C)=C2C(=O)Nc2ccc(C)cc2)c1 (stereo not given)	none
NC(=O)CSc1nc2c(sc3ccccc32)c(=O)n1CCCC(=O)NCC1CCCO1 (stereo not given)	USP1-UAF1 inh inconclusive, EPAC1 agonist active
COc1cccc(Nc2ccccc2C(=O)O)c1	EPAC1 antag inconclusive
CCCc1cc(=O)[nH]c2nnc(SCC(=O)NC3CCCC3)n12	none (no result: Coupling enz)
CCCn1c(N)c(C(=O)CSc2nnc(Cc3ccccc3)o2)c(=O)n(C)c1=O	EPAC1 antag inconclusive
Cc1nn(CCc2nn[nH]n2)c2nc(-c3ccc(Br)cc3)cc(C(F)(F)F)c12	EPAC2 antag 32µM
CCOc1cc(/C=C(\C#N)C(=O)Nc2cccc(C(=O)O)c2)cc(Br)c1OC(=O)c1ccc(OC)cc1	EPAC1 antag inconclusive, EPAC2 antag 50µM
COc1ccccc1N1CCN(C(=O)c2ccccc2SCC(=O)N2CCCC2)CC1	none (no result: Coupling enz)
COc1ccc(C2CC(O)(c3ccccc3)Oc3cc(C)c(Cl)c(C)c32)cc1 (stereo not given)	none (no result: USP1-UAF1 inh, EPAC2 agonist, EPAC1 agonist, EPAC1 antag, EPAC2 antag)
Cc1cccc(N2C(=O)c3cccc4c(N)ccc(c34)C2=O)c1	USP1-UAF1 inh 28µM, EPAC2 agonist 100µM, EPAC1 agonist 89µM
Oc1ccc2oc3c(c2c1C=NCc1ccncc1)CCCC3	Coupling enz -35.5
Cc1nc(-c2ccccc2)c(-c2ccccc2)[nH]1	none
Cc1ccc(-c2nn(-c3ccccc3)cc2C=C2SC(=S)N(CCS(=O)(=O)O)C2=O)cc1	EPAC1 antag 7.94µM, EPAC2 antag 44.7µM (no result: USP1-UAF1 inh, Coupling enz)
O=C(CCCc1nc(-c2ccc(Cl)cc2)no1)NCc1ccco1	none (no result: Coupling enz, EPAC2 agonist, EPAC1 agonist, EPAC1 antag, EPAC2 antag)
COc1cc(NC(=O)c2ccnc(N)c2)cc(C(=O)Nc2cccc(C(F)(F)F)c2)c1	EPAC1 antag 71µM
Cc1ccc(NC(=O)c2cccc(NC(=O)/C=C/c3ccco3)c2)cc1C	EPAC1 antag inconclusive
CCc1ccc2[nH]c3nc(N/N=C/c4cccc(O)c4)nnc3c2c1	none
CCCCN(CC)c1nc(N)c(C#N)c(CC#N)c1C#N	USP1-UAF1 inh inconclusive, Coupling enz -34.7
CCCC[C@@]1(C2CCCC2)Cc2cc(OCC(=O)O)c(Cl)c(Cl)c2C1=O	EPAC2 antag 44.7µM (no result: Coupling enz)
N#CC1=C2SCN(C3CCCCC3)CN2C(=O)CC1c1ccc(Cl)cc1 (stereo not given)	none (no result: Coupling enz, EPAC2 agonist, EPAC1 agonist, EPAC1 antag, EPAC2 antag)
C=CCn1cc(/C=C/c2cc[n+](C)cc2)c2ccccc21	USP1-UAF1 inh 32µM, EPAC2 agonist 100µM, EPAC1 agonist inconclusive
Cc1nnc(SCC(=O)NNC(=O)c2ccccc2)n1N	none (no result: Coupling enz)
CC(=O)c1ccc(N2CCN(CC(=O)N(CC(C)C)c3c(N)n(CC(C)C)c(=O)[nH]c3=O)CC2)cc1	none
CCOC(=O)c1sc(N2C(=O)C(O)=C(C(=O)c3ccco3)C2c2cccc([N+](=O)[O-])c2)nc1C (stereo not given)	EPAC1 antag 22µM (no result: Coupling enz)
N=c1c(S(=O)(=O)c2ccc(Br)cc2)cc2c(=O)n3ccccc3nc2n1C1CCCC1	EPAC2 antag 79µM (no result: Coupling enz)
O=S(=O)(Nc1cccc2cccnc12)c1ccccc1O	Coupling enz -36.9 (no result: USP1-UAF1 inh, EPAC2 agonist, EPAC1 agonist, EPAC1 antag, EPAC2 antag)
O=[N+]([O-])c1ccc(N2CCN(c3cccc(Cl)c3)CC2)nc1	none
COC(=O)c1ccc(S(=O)(=O)NCc2ccc(S(N)(=O)=O)cc2)n1C	none
O=C1C=CC(=O)c2c(O)c(CO)c(CO)c(O)c21	USP1-UAF1 inh 14µM, EPAC1 antag inconclusive (no result: Coupling enz)
COc1cc(/C=C2\Oc3cc(O)ccc3C2=O)ccc1O	USP1-UAF1 inh 28µM
c1ccc2c(c1)oc1c(-c3ccc4nccn4c3)cccc12	EPAC2 antag 10µM (no result: USP1-UAF1 inh, Coupling enz)
S=c1[nH]c2cc3ccccc3cc2[nH]1	USP1-UAF1 inh inconclusive, Coupling enz -53!
CCOc1ccc(/C=C(\C#N)C(=O)Nc2cccnc2)cc1	none
CCN(CC)c1nc(N2CCOCC2)c(C#N)c2c1CN(C)CC2	none
O=C(O)c1cccc(C(=O)O)n1	Coupling enz -80 (no result: USP1-UAF1 inh, EPAC2 agonist, EPAC1 agonist, EPAC1 antag, EPAC2 antag)
COC(=O)c1c(C)[nH]c(O)c1C=Nc1ccc(C#N)cc1	Coupling enz -36
Cc1ccc(/C=N/NC(=O)CSc2nc3ccccc3n2C)s1	Coupling enz -32
COC(=O)c1ccc(-c2noc(CN(C)CCC3CCCCO3)n2)cc1 (stereo not given)	Coupling enz -55
O=C(N1CCOCC1)N1CCCN(C(=O)N2CCOCC2)CC1	none
